# Records with an inconclusive call do not appear. More than one record can exist for a structure, and the calls need not agree. Activity calls are given as the source filed them. Unless noted, the call rests on the fitted dose curve; in most records, active means well fitted curve in the direction sought with a large enough effect; inconclusive means small, poorly fitted or top-dose-only effect, or another doubt; inactive means no such curve, though single readings can be large; an effect the other way counts as inactive or inconclusive.
# Tests used:
# [1] = Confirmation and Secondary Assay for Modulators of Hemoglobin Beta Chain Splicing at IVS2 654 locus (AID 910);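 further: HeLa cells stably carrying EGFP split by mutant beta-globin IVS2-654 intron; per-well total GFP intensity by laser scanning cytometry after 2-day treatment; % of control where 0% means no effect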
# How it was run: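 Readout: per-well total peak green fluorescence (488 nm ex, 500–520 nm em) from objects 5–250 µm, reflecting correct splicing of an EGFP-654 reporter. Compounds were applied for 2 days at 37 °C to overnight-plated HeLa EGFP-654 cells; controls were DMSO and 500 nM IVS2-654 PNA.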
# [2] = Confirmation and Secondary Assay for Modulators of Hemoglobin Beta Chain Splicing at IVS2 705 locus (AID 930);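 further: HeLa cells stably expressing the EGFP-705 splicing reporter; GFP fluorescence per well restored by corrected splicing of the IVS2-705 intron in EGFP; % of control where 0% means no effect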
# How it was run: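 HeLa EGFP-705 reporter; 500 cells/well, o/n 37C 5% CO2; cpd 2 d; 488 ex/500-520 em laser scan; total peak GFP intensity/well. Ref: 500 nM […] antisense PNA.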
# [3] = qHTS Assay for Identification of Small Molecule Agonists for Hypoxia Response Element Signaling Pathway (AID 914; active means well fitted activation curve with a large enough effect in the signal ratio, with a control signal flat, not every such curve was filed as active; the % refers to the signal ratio; further: potency means the concentration at half of the fitted maximal effect; on activation: % of control where 0% means no effect); conditions: ME-180 (cervical carcinoma) HRE-bla reporter, beta-lactamase ratio, CoCl2, 17 h; activation: stronger effect = higher value
# How it was run: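 Read-out: CCF4 FRET ratio of 460nm to 530nm emission (excitation 405nm) after 2.5 hours at room temperature, taken from HRE-bla ME-180 cells that had been exposed to compound and EC50 CoCl2 for 17 hours.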
# [4] = target: Dual specificity protein kinase CLK4 (Homo sapiens) (UniProt Q9HAZ1); test: qHTS Assay for Inhibitors of CDC-like Kinase 4 (ADP-Glo Assay) (AID 1771); further: nearly all actives have a fitted effect of over 70% in size; further: potency means the concentration at half of the fitted maximal effect; on activity change, negative = inhibition: on the % scale 0 is the no-effect control and ±100 the full control effect
# Chain of Dual specificity protein kinase CLK4 (Homo sapiens) (Q9HAZ1 whole entry, looked up): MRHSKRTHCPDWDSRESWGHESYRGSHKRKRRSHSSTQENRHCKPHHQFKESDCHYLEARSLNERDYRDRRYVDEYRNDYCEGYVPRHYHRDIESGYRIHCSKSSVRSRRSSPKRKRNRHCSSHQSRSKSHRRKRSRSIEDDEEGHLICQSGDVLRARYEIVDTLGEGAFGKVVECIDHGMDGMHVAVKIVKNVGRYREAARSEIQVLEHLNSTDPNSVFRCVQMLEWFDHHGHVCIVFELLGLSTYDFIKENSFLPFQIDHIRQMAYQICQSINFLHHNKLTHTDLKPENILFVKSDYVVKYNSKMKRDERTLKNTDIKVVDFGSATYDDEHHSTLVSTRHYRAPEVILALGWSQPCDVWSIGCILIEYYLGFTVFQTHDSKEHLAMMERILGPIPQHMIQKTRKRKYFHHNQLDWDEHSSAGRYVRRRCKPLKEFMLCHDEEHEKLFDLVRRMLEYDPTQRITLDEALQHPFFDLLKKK
# How it was run: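 25 nM Clk4, 100 uM RS peptide, 1 uM ATP (final); 2 mM MgCl2, 0.5 mM EGTA, 2.5 mM DTT, 0.01% Triton X-100; 1 hr RT. ADP-Glo readout: ATP depletion 45 min, conversion/luciferase 30 min, luminescence.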
# [5] = target: Cytochrome P450 2C19 (Homo sapiens) (UniProt P33261); test: qHTS Assay for Inhibitors and Substrates of Cytochrome P450 2C19 (AID 899); further: nearly all actives have a fitted effect of over 60% in size; further: potency means the concentration at half of the fitted maximal effect
# Chain of Cytochrome P450 2C19 (Homo sapiens) (P33261 whole entry, looked up): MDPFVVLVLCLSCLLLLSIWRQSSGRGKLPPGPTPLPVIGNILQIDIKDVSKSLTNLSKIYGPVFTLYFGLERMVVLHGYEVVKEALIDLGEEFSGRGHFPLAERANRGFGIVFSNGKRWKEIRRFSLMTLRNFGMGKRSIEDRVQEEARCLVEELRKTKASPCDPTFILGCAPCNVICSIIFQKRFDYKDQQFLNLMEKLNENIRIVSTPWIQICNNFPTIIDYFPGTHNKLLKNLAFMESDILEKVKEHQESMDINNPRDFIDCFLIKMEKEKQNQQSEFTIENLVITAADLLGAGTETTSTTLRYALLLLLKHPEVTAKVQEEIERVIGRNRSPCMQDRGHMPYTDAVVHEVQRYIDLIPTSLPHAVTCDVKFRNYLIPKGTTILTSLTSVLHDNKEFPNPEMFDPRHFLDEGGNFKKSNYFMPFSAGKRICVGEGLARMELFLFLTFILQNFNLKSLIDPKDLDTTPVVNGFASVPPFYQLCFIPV
# How it was run: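 Reactions contain 5nM enzyme, 10uM Luciferin-H EGE (KM) and 50mM KPO4; compound preincubates 10 min at 37C, NADPH regeneration starts turnover for 60 min. Luminescence after detection reagent gives activity.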
# [6] = target: Cytochrome P450 2C9 (Homo sapiens) (UniProt P11712); test: qHTS Assay for Inhibitors and Substrates of Cytochrome P450 2C9 (AID 883); further: nearly all actives have a fitted effect of over 60% in size; further: potency means the concentration at half of the fitted maximal effect; on activity change, negative = inhibition: on the % scale 0 is the no-effect control and ±100 the full control effect
# Chain of Cytochrome P450 2C9 (Homo sapiens) (P11712 whole entry, looked up): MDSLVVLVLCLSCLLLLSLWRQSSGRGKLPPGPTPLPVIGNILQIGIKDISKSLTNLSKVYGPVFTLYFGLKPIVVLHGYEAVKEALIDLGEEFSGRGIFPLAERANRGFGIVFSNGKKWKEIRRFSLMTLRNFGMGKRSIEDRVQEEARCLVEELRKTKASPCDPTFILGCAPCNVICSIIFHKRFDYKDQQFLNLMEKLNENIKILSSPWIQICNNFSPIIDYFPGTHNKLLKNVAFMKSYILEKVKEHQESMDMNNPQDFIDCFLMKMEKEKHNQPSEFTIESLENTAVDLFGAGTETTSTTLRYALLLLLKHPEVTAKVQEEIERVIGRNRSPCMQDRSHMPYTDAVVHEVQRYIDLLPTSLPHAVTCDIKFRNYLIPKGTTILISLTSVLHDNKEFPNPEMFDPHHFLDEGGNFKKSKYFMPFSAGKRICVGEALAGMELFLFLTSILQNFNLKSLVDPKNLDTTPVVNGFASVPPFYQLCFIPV
# How it was run: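 Turnover of Luciferin-H (100uM, KM) by 10nM human CYP2C9 was measured over 60 min at 37C with NADPH regeneration; inhibitors and some substrates reduce luminescence. Data normalized to sulphaphenazole 57uM.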
# [7] = target: DNA dC->dU-editing enzyme APOBEC-3G (Homo sapiens) (UniProt Q9HC16); test: qHTS for inhibitors of Vif-A3G interactions: Validation (AID 588379); further: 0% is about no effect
# Chain of DNA dC->dU-editing enzyme APOBEC-3G (Homo sapiens) (Q9HC16 whole entry, looked up): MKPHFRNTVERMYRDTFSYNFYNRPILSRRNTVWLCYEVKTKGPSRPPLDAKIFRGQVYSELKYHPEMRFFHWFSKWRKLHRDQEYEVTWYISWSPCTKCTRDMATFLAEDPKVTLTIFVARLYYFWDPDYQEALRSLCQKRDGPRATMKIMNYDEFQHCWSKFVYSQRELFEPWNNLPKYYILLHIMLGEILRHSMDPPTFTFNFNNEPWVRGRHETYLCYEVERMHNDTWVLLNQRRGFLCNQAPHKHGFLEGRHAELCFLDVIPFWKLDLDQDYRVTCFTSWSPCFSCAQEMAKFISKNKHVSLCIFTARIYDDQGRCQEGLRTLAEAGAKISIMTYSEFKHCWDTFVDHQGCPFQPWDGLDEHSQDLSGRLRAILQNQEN
# How it was run: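 Yellow fluorescence (Ex 488, Em 500-530) of Vif-coexpressing HeLa A3G-eYFP cells, scanned by Acumen cytometer, reports blocked A3G degradation. Cells plated at 700/well overnight at 37 deg C before compound addition, then a further overnight compound incubation at 37 deg C.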
# [8] = target: Cytochrome P450 2D6 (Homo sapiens) (UniProt P10635); test: qHTS Assay for Inhibitors and Substrates of Cytochrome P450 2D6 (AID 891); further: nearly all actives have a fitted effect of over 60% in size; further: potency means the concentration at half of the fitted maximal effect;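 on activity change, negative = inhibition: luciferin methyl ether substrate demethylated by CYP2D6 with NADPH regeneration; on the % scale 0 is the no-effect control and ±100 the full control effect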
# Chain of Cytochrome P450 2D6 (Homo sapiens) (P10635 whole entry, looked up): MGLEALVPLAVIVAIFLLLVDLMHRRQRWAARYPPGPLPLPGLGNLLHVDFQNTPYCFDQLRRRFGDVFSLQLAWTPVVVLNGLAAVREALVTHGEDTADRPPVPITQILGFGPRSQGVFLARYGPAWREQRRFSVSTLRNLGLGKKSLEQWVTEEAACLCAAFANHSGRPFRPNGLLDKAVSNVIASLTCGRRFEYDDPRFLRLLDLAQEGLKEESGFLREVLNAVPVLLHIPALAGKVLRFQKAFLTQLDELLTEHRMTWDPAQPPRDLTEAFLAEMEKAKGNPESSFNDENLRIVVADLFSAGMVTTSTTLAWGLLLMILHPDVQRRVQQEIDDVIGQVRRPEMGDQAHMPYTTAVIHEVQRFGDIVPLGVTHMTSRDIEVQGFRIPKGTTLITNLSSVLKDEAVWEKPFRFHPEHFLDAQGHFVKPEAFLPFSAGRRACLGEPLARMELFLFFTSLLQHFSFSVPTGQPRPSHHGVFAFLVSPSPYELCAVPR
# How it was run: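 Luminescent read-out of luciferin formed by 5 nM human CYP2D6 demethylating 30 uM Luciferin-ME EGE (Km level) over 60 min at room temperature after NADPH regeneration addition. Data normalized to full inhibition by 1.43 uM quinidine.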
# [9] = target: Catechol O-methyltransferase (Homo sapiens) (UniProt P21964); test: Confirmatory Screen for Target Class Profiling of Small Molecule Inhibitors of Methyltransferases (AID 1745852); conditions: MTase-Glo luminescence, SAH detection, recombinant enzyme; measured here: COMT max response; stronger effect = lower value; on activity change, negative = inhibition: on the % scale 0 is the no-effect control and ±100 the full control effect
# Chain of Catechol O-methyltransferase (Homo sapiens) (P21964 whole entry, looked up): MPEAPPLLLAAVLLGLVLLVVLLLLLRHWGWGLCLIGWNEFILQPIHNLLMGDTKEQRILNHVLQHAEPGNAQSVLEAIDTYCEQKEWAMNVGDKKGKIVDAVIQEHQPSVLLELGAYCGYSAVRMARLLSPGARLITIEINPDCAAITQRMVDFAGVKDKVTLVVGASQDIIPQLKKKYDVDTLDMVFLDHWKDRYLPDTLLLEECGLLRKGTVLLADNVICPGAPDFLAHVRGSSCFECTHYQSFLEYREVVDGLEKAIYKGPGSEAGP
# [10] = target: Guanidinoacetate N-methyltransferase (Homo sapiens) (UniProt Q14353); test: as above; conditions: MTase-Glo luminescence, SAH detection, recombinant enzyme; at 57.3 µM (top of the series)
# [11] = target: Nicotinamide N-methyltransferase (Homo sapiens) (UniProt P40261); test: as above; conditions: MTase-Glo luminescence, SAH detection, recombinant enzyme; measured here: NNMT max response; stronger effect = lower value
# Chain of Nicotinamide N-methyltransferase (Homo sapiens) (P40261 whole entry, looked up): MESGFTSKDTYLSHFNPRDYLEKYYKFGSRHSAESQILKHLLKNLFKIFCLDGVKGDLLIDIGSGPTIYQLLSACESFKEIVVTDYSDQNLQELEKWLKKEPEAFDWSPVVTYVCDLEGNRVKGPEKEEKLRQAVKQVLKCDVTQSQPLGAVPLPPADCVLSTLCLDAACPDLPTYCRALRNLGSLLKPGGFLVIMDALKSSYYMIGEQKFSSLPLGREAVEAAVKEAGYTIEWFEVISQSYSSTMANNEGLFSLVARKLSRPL
smiles,measurement,setting,value
Cc1cc(OC(=O)c2c(C)cc(O)cc2O)cc(O)c1C(=O)O,Potency,[1],inactive
same,outcome,[2],inactive
O=C1C=C(O)c2ccccc2C1=O,Potency,[1],inactive
same,outcome,[2],inactive
N#CCCn1c(=O)c(-c2cccs2)nc2cnc(N3CCOCC3)nc21,activation,[3],21.6% (inactive)
same,Potency,[4],inactive
O=C(c1cccc(F)c1)N1CCC2(CCCN(c3cccc(-c4ccccc4)c3)C2)CC1,Potency,[5],7.94 µM (active)
CS(=O)(=O)Nc1cccc(-c2ccc3ncnc(Nc4ccc(F)cc4)c3c2)c1,outcome,[2],inactive
COc1ccccc1CNc1nc(-c2ccc3c(c2)OCO3)nc2ccccc12,Potency,[5],3.16 µM (active)
O=c1c(-c2cc(F)cc(F)c2)nc2cncnc2n1Cc1ccccc1Cl,Potency,[6],3.98 µM (active)
same,Potency,[5],1.58 µM (active)
same,Potency,[4],inactive
COc1cccc(Nc2ncc3nc(-c4cn(C)c5ccccc45)c(=O)n(C[C@H]4CCCO4)c3n2)c1,Potency,[6],inactive
same,Potency,[4],inactive
COc1cc(C)c2c(c1C=O)Oc1c(c(C)c(O)c3c1C(O)OC3=O)OC2=O (configuration not stated),Potency,[1],inactive
same,outcome,[2],inactive
CN(C)c1ncc2nc(-c3ccc(F)cc3)c(=O)n(-c3ccccc3)c2n1,Potency,[4],inactive
O=c1c(-c2ccc(Cl)cc2)nc2cncnc2n1Cc1ccccc1Cl,Potency,[5],3.98 µM (active)
same,activation,[3],25.2% (inactive)
CS(=O)(=O)Nc1cccc(-c2ccc3ncnc(NCc4cccnc4)c3c2)c1,Potency,[5],0.0501 µM (active)
same,Potency,[1],inactive
same,activation,[3],-27.3% (inactive)
same,outcome,[2],inactive
N[C@H](C(=O)O)c1ccc(O)c(C(=O)O)c1,Potency,[5],inactive
same,outcome,[7],inactive
O=c1c(-c2cc(F)cc(F)c2)nc2cnc(N3CCOCC3)nc2n1-c1ccccc1,Potency,[3],2.51 µM (active)
COc1cccc(Nc2ncc3ncc(=O)n(Cc4cccs4)c3n2)c1,Potency,[4],0.794 µM (active)
Cc1c(CC(C)(C)C(=O)O)n(Cc2ccc(Cl)cc2)c2ccc(F)cc12,Potency,[6],0.501 µM (active)
same,Potency,[8],inactive
same,Potency,[5],316 nM (active) and inactive
same,outcome,[7],inactive
Cn1cc(-c2nc3cnc(N4CCOCC4)nc3n(CCC#N)c2=O)c2ccccc21,Potency,[4],inactive
COc1cccc(Cn2c(=O)c(-c3ccc(Cl)cc3)nc3cnc(N4CCNCC4)nc32)c1,Potency,[4],inactive
COc1ccc(CNc2ccnc(-c3cccc(C#N)c3)n2)c(OC)c1,Potency,[5],3.98 µM (active)
same,Potency,[4],10 µM (active)
O=c1c(-c2cccs2)nc2cnc(N3CCOCC3)nc2n1CCc1ccccc1,Potency,[4],inactive
COc1ccccc1CNc1nc(-c2cccc(C#N)c2)nc2ccccc12,Potency,[5],3.98 µM (active)
CN(C)c1ncc2nc(-c3cccs3)c(=O)n(C3CC3)c2n1,Potency,[3],3.98 µM (active)
Cn1cccc1C(=O)N1CCC2(CC1)CN(c1cccc(-c3ccccc3)c1)C2,Potency,[6],inactive
COC(=O)C1=C(C)NC(C)=C(C(=O)OCCSc2ccccc2)[C@@H]1C,Potency,[6],3.16 µM (active)
same,Potency,[5],0.199 µM (active)
same,outcome,[7],inactive
N#C/C(=C\c1ccc(O)c(O)c1)C(=O)OCCc1cccs1,Potency,[5],6.31 µM (active)
same,outcome,[7],inactive
O=c1c(-c2ccc(F)c(F)c2)nc2cncnc2n1Cc1ccccc1Cl,Potency,[6],5.01 µM (active)
same,Potency,[5],6.31 µM (active)
COc1ccccc1-c1ccc2ncnc(N(C)Cc3ccco3)c2c1,Potency,[4],14.1 µM (active)
O=C(CCCCCN1C(=O)c2cccc3cccc(c23)C1=O)NO,activity,[9],0.323%
same,"activity change, negative = inhibition",[10],0.722%
same,activity,[11],-12.3%
COc1ccccc1CNc1nc(-c2cccnc2)nc2ccccc12,Potency,[4],10 µM (active)
COc1ccc(CNc2ncncc2-c2ccccc2C)c(OC)c1,Potency,[5],1.58 µM (active)
same,Potency,[4],inactive
COCCn1c(=O)c(-c2cccs2)nc2cnc(N3CCOCC3)nc21,Potency,[4],inactive
COc1cccc(-c2cc(NCc3ccc(OC)cc3OC)ncn2)c1,Potency,[5],5.01 µM (active)
same,activation,[3],1.95% (inactive)
N#CCCn1c(=O)c(-c2ccc(Cl)cc2)nc2cnc(Nc3ccccc3)nc21,Potency,[4],inactive
COc1ccc(-c2nc3cnc(Nc4cccc(OC)c4)nc3n(Cc3cccs3)c2=O)cc1,Potency,[4],inactive
c1csc(CNc2ccnc(-c3ccc4c(c3)OCO4)n2)c1,Potency,[8],0.501 µM (active)
same,Potency,[5],5.01 µM (active)
same,Potency,[4],22.4 µM (active)
COc1cc(/C=C\c2ccc(OC)cc2OC)cc(OC)c1,Potency,[5],inactive
same,outcome,[7],inactive
COc1cccc(-c2nc(NCc3ccc(OC)cc3OC)c3ccccc3n2)c1,Potency,[4],inactive
c1ccc(CNc2ccnc(-c3ccc4c(c3)OCO4)n2)cc1,Potency,[8],1.58 µM (active)
same,Potency,[5],2 µM (active)
same,Potency,[1],inactive
same,outcome,[2],inactive
CN(C)c1ncnc2ccc(-c3ccccc3C(F)(F)F)cc12,Potency,[5],3.98 µM (active)
COc1ccc(CNc2ncncc2-c2c(C)noc2C)c(OC)c1,Potency,[4],inactive
CN(C)c1ncc2nc(-c3ccc(Cl)cc3)c(=O)n(C[C@H]3CCCO3)c2n1,Potency,[4],inactive
CNc1nc(-c2cccnc2)nc2ccccc12,"activity change, negative = inhibition",[6],82.3% [at 2.29 µM] (inactive)
same,Potency,[4],6.31 µM (active)
Cc1cnc(CNc2cc(-c3ccccc3C(F)(F)F)ncn2)cn1,"activity change, negative = inhibition",[6],49.4% [at 2.29 µM] (inactive)
same,activation,[3],4.59% (inactive)
same,Potency,[4],inactive
c1ccc(CNc2ncncc2-c2cccnc2)cc1,Potency,[4],inactive
